Results from PMC5540273 (PLoS ONE, 2017).

Key:
Conditions in all cases: concentration: 1 μM, replicates: in singlicate; n = 1
CSNK1G1 = system: CSNK1G1
CSNK1G2 = system: CSNK1G2
CSNK1G3 = system: CSNK1G3
CSNK2A1 = system: CSNK2A1
CSNK2A2 = system: CSNK2A2
CTK = system: T1, CTK
T1 construct: gene MATK

DAPK1 = system: DAPK1
DAPK2 = system: DAPK2
DAPK3 = system: DAPK3
DCAMKL1 = system: T2, DCAMKL1
T2 construct: gene DCLK1

DCAMKL2 = system: T3, DCAMKL2
T3 construct: gene DCLK2

DCAMKL3 = system: T4, DCAMKL3
T4 construct: gene DCLK3

DDR1 = system: DDR1
DDR2 = system: DDR2
DLK = system: T5, DLK
T5 construct: gene MAP3K12

DMPK2 = system: T6, DMPK2
T6 construct: gene CDC42BPG

DMPK = system: DMPK
DRAK1 = system: T7, DRAK1
T7 construct: gene STK17A

DRAK2 = system: T8, DRAK2
T8 construct: gene STK17B

DYRK1A = system: DYRK1A
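Further: KINOMEscan kinase panel screen.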

Structure (SMILES)	%Inh (CSNK1G1)	%Inh (CSNK1G2)	%Inh (CSNK1G3)	%Inh (CSNK2A1)	%Inh (CSNK2A2)	%Inh (CTK)	%Inh (DAPK1)	%Inh (DAPK2)	%Inh (DAPK3)	%Inh (DCAMKL1)	%Inh (DCAMKL2)	%Inh (DCAMKL3)	%Inh (DDR1)	%Inh (DDR2)	%Inh (DLK)	%Inh (DMPK2)	%Inh (DMPK)	%Inh (DRAK1)	%Inh (DRAK2)	%Inh (DYRK1A)
O=C(O)C(F)(F)F.O=C(O)C(F)(F)F.O=c1[nH]ccc2nc(N[C@@H]3CCCNC3)nc(Nc3ccc(S(=O)(=O)N4CCOCC4)cc3)c12 [GSK2177277]	96.3%	98.8%	99.2%	98.7%	98.9%	69%	98.2%	98.1%	99.3%	98.1%	100%	99.5%	18%	82%	95.6%	92.7%	99.7%	98.4%	94%	84%
O=C(Nc1ccccc1F)NC1CCN(c2ccnc(Nc3ccc(F)cc3)n2)CC1 [GSK1379800]	3%	0%	12%	0%	0%	0%	0%	0%	20%	0%	0%	0%	0%	31%	24%	4%	0%	0%	0%	4%
CCn1c(-c2nonc2N)nc2c(C#CC(C)(C)O)nc(OC[C@H](N)c3ccccc3)cc21 [GSK943949]	0%	0%	17%	0%	30%	11%	0%	3%	18%	12%	0%	19%	4%	12%	0%	0%	0%	13%	19%	4%
Cn1cc(-c2[nH]c3cc(NC(=O)[C@H](N)C4CCCCC4)cc4c3c2C=NNC4=O)cn1	0%	0%	2%	68%	77%	0%	99.8%	98.7%	99.7%	46%	24%	99.4%	0%	39%	94.8%	0%	82%	99.6%	99.9%	79%
COc1cccc(-c2ccc3c(NC(=O)C4CC4)n[nH]c3n2)c1 [SB-710903]	0%	0%	10%	0%	79%	0%	0%	0%	13%	21%	0%	6%	0%	52%	72%	0%	0%	2%	4%	52%
COCCOCCOc1cc2ncc3c4ccc(C#N)cc4[nH]c3c2cc1OC	0%	24%	17%	75%	95.3%	0%	0%	7%	15%	20%	14%	66%	0%	0%	71%	0%	3%	100%	100%	99%
C[C@@H]1CC[C@@H](C(=O)Nc2ccccc2)CN1c1cc(-c2ccc3c(N)n[nH]c3c2)nc(N)n1 [GSK2286062]	13%	8%	14%	54%	7%	0%	0%	23%	20%	7%	17%	0%	1%	22%	17%	0%	0%	18%	0%	3%
Cl.c1ccc(-c2ccc3c(Nc4ccc5[nH]ncc5c4)ccnc3c2)nc1 [GW440137]	0%	17%	30%	0%	8%	0%	15%	0%	23%	12%	0%	0%	67%	3%	1%	6%	0%	0%	6%	21%
Cl.Cl.NCC(NC(=O)c1cc(-c2ccccc2)c(-c2ccnc3[nH]ccc23)s1)c1ccccc1 (centres unmarked) [GSK1321561]	14%	89%	81%	5%	38%	0%	0%	3%	12%	0%	0%	10%	99.7%	76%	35%	94.7%	82%	41%	0%	13%
Cl.c1ccc(-c2ccc3c(Nc4ccc5[nH]ccc5c4)ccnc3c2)nc1 [GW440138]	0%	0%	25%	0%	0%	0%	5%	0%	23%	0%	0%	17%	99.4%	79%	43%	0%	0%	0%	2%	0%
